{"source": "the supplement of paper PMC11732987", "about": "“Enantioselective OTUD7B fragment discovery through chemoproteomics screening and high-throughput optimisation” (Communications Chemistry, 2025)", "note": "A number with no mark means an inactive call."}
{"target": "T1, VCPIP1 (UniProt Q96JH7)", "T1 sequence (whole entry)": "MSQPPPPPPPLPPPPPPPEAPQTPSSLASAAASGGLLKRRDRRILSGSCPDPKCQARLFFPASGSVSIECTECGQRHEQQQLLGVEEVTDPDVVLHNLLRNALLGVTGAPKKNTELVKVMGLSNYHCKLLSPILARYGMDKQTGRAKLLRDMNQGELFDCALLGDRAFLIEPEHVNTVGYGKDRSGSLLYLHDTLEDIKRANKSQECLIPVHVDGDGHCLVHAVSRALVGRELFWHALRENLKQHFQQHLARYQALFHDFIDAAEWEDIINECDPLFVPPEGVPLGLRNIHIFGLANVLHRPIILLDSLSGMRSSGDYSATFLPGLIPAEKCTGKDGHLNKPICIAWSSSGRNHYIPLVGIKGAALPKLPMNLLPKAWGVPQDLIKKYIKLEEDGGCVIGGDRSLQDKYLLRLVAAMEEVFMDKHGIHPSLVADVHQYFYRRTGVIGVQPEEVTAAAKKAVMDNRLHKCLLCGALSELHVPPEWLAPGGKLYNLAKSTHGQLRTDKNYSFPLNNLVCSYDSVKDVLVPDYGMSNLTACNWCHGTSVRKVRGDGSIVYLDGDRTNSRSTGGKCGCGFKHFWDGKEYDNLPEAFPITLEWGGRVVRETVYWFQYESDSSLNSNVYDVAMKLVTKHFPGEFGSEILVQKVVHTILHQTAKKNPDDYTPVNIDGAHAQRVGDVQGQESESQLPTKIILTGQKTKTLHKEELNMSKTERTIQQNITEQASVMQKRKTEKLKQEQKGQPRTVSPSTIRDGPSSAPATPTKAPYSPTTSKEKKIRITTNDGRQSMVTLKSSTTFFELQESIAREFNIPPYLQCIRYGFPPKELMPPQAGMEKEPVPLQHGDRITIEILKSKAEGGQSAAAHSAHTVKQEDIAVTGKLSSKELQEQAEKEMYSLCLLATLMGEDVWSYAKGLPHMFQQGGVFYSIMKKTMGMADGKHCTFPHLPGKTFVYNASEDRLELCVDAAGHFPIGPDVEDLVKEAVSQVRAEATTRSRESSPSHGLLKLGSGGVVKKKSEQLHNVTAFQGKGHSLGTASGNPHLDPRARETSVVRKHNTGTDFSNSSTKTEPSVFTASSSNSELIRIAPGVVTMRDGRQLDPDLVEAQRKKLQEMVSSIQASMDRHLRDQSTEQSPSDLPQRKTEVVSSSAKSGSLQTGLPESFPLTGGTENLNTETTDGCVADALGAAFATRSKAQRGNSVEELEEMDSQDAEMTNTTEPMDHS", "experiment": "log2 ratio of Biotin-Ahx-Ub-VS probe labelling (fragment/DMSO); higher = less target engagement (more negative = stronger competition), active = hit call of the paper (q ≤ 0.05, log2 ratio ≤ -1)", "conditions": "compound concentration: 200 uM; treatment time: 3 h", "protocol": "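Competitive ABPP in HEK293T cell lysate. Lysates were treated with each chloroacetamide fragment at 200 µM for 3 h, then with Biotin-Ahx-Ub-VS (0.5 µM, 1 h), NeutrAvidin-enriched and analysed by diaPASEF LC-MS/MS. Protein LFQ was median-normalised; average log2 ratio is fragment/DMSO from an unpaired t-test (n=3 treated, n=44 DMSO). Hits: q ≤ 0.05, log2 ratio ≤ -1, unique peptides ≥ 2.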"}
{"smiles": "Cc1ncc2c(n1)CCN(C(=O)CCl)C2", "log2 ratio of Biotin-Ahx-Ub-VS probe labelling": 0.323}
{"smiles": "CC(NC(=O)CCl)c1cnn(C2CC2)c1", "note": "(stereo not given)", "log2 ratio of Biotin-Ahx-Ub-VS probe labelling": "-1.15 (active)"}
{"smiles": "Cc1cccnc1NC(=O)C1CCN(C(=O)CCl)CC1.Cl", "log2 ratio of Biotin-Ahx-Ub-VS probe labelling": -0.543}
{"smiles": "O=C(CCl)N1CCC(C(=O)N2CCCC2)CC1", "log2 ratio of Biotin-Ahx-Ub-VS probe labelling": -0.191}
{"smiles": "CC(=O)Nc1ccc(NC(=O)CCl)cc1", "log2 ratio of Biotin-Ahx-Ub-VS probe labelling": "-1.31 (active)"}
{"smiles": "O=C(CCl)Nc1cc2c(cc1Cl)OCCO2", "log2 ratio of Biotin-Ahx-Ub-VS probe labelling": -0.947}
{"smiles": "O=C(CCl)Nc1ccc2c(c1)OC(F)(F)O2", "log2 ratio of Biotin-Ahx-Ub-VS probe labelling": "-1.43 (active)"}
{"smiles": "O=C(CCl)N1CCC(=C(F)CO)C1", "log2 ratio of Biotin-Ahx-Ub-VS probe labelling": -0.129}
{"smiles": "O=C(CCl)N(Cc1ccsc1)C1CC1", "log2 ratio of Biotin-Ahx-Ub-VS probe labelling": -0.642}
{"smiles": "Cc1ccc(N(CCC#N)C(=O)CCl)cc1C", "log2 ratio of Biotin-Ahx-Ub-VS probe labelling": "-2.17 (active)"}
{"smiles": "O=C(CCl)Nc1cccc2ncccc12", "log2 ratio of Biotin-Ahx-Ub-VS probe labelling": -0.848}
{"smiles": "O=C(CCl)N1CCC(OCc2ccccc2F)CC1", "log2 ratio of Biotin-Ahx-Ub-VS probe labelling": "-2.86 (active)"}
{"smiles": "CC(NC(=O)CCl)c1cccc2ccccc12", "note": "(stereo not given)", "log2 ratio of Biotin-Ahx-Ub-VS probe labelling": "-1.05 (active)"}
{"smiles": "O=C(CCl)N1CCc2[nH]c3ccccc3c2C1", "log2 ratio of Biotin-Ahx-Ub-VS probe labelling": "-2.89 (active)"}
{"smiles": "Cl.O=C(CCl)N1CCn2ncc(O)c2C1", "log2 ratio of Biotin-Ahx-Ub-VS probe labelling": -0.764}
{"smiles": "Cc1cc(Cl)ccc1NC(=O)CCl", "log2 ratio of Biotin-Ahx-Ub-VS probe labelling": -0.193}
{"smiles": "CN1c2ccccc2C(NC(=O)CCl)CS1(=O)=O", "note": "(stereo not given)", "log2 ratio of Biotin-Ahx-Ub-VS probe labelling": "-2.14 (active)"}
{"smiles": "Cc1nc(CN2CCCN(C(=O)CCl)CC2)no1.Cl", "log2 ratio of Biotin-Ahx-Ub-VS probe labelling": -0.1}
{"smiles": "Cl.O=C(CCl)NCc1ccnc(Oc2ccccc2F)c1", "log2 ratio of Biotin-Ahx-Ub-VS probe labelling": "-2.73 (active)"}
{"smiles": "O=C(CCl)NC1(c2ccc3c(c2)OCCO3)CCCC1", "log2 ratio of Biotin-Ahx-Ub-VS probe labelling": -0.7}
{"smiles": "CN1C(=O)c2ccc(NC(=O)CCl)cc2C1=O", "log2 ratio of Biotin-Ahx-Ub-VS probe labelling": "-2.49 (active)"}
{"smiles": "CC1Cc2ccccc2N1C(=O)CCl", "note": "(stereo not given)", "log2 ratio of Biotin-Ahx-Ub-VS probe labelling": "-1.3 (active)"}
{"smiles": "CS(=O)(=O)c1ccc(CNC(=O)CCl)cc1", "log2 ratio of Biotin-Ahx-Ub-VS probe labelling": "-1.22 (active)"}
{"smiles": "O=C(CCl)N1CC=C(c2c[nH]c3ccccc23)CC1", "log2 ratio of Biotin-Ahx-Ub-VS probe labelling": "-2.41 (active)"}
{"smiles": "O=C(CCl)NCc1ccc(N2CCOCC2)c(F)c1", "log2 ratio of Biotin-Ahx-Ub-VS probe labelling": "-2.18 (active)"}
{"smiles": "O=C(CCl)N1CCC(c2noc3cc(F)ccc23)CC1", "log2 ratio of Biotin-Ahx-Ub-VS probe labelling": "-2.98 (active)"}
{"smiles": "O=C(CCl)N1CCN(c2nc3ccccc3o2)CC1", "log2 ratio of Biotin-Ahx-Ub-VS probe labelling": -0.288}
{"smiles": "O=C(CCl)N1CCCCC12CCOCC2", "log2 ratio of Biotin-Ahx-Ub-VS probe labelling": -0.562}
{"smiles": "CCC1c2ccsc2CCN1C(=O)CCl", "note": "(stereo not given)", "log2 ratio of Biotin-Ahx-Ub-VS probe labelling": -0.892}
{"smiles": "O=C(CCl)Nc1cc2c(cc1Cl)OCCCO2", "log2 ratio of Biotin-Ahx-Ub-VS probe labelling": "-2.71 (active)"}
{"smiles": "Cc1nc(-c2cccc(NC(=O)CCl)c2)cs1", "log2 ratio of Biotin-Ahx-Ub-VS probe labelling": "-1.87 (active)"}
{"smiles": "COc1ccc(-c2csc(NC(=O)CCl)n2)cc1", "log2 ratio of Biotin-Ahx-Ub-VS probe labelling": "-1.46 (active)"}
{"smiles": "O=C(CCl)N1CCCC2CCCCC21", "note": "(stereo not given)", "log2 ratio of Biotin-Ahx-Ub-VS probe labelling": "-2.13 (active)"}
{"smiles": "O=C(CCl)NCCc1ccc2c(c1)OCCO2", "log2 ratio of Biotin-Ahx-Ub-VS probe labelling": "-2.55 (active)"}
{"smiles": "Cc1cccc(NC(=O)[C@@H]2CCCN2C(=O)CCl)n1", "log2 ratio of Biotin-Ahx-Ub-VS probe labelling": -0.551}
{"smiles": "CC1CN(c2ccc(NC(=O)CCl)cc2)CC(C)O1", "note": "(stereo not given)", "log2 ratio of Biotin-Ahx-Ub-VS probe labelling": -0.624}
{"smiles": "Cc1ccc(N(C(=O)CCl)C2C=CS(=O)(=O)C2)cc1", "note": "(stereo not given)", "log2 ratio of Biotin-Ahx-Ub-VS probe labelling": -0.0885}
{"smiles": "O=C(CCl)Nc1ccc(N2CCCC2=O)cc1", "log2 ratio of Biotin-Ahx-Ub-VS probe labelling": "-1.2 (active)"}
{"smiles": "Cc1cc(C(=O)NC2CCN(C(=O)CCl)CC2)no1", "log2 ratio of Biotin-Ahx-Ub-VS probe labelling": -0.548}
{"smiles": "CN(C)S(=O)(=O)c1ccccc1CNC(=O)CCl", "log2 ratio of Biotin-Ahx-Ub-VS probe labelling": "-1.15 (active)"}
